Shown is part of a subset that was picked to be rich in hits.
Pf Dd2 inh: inhibitors of Plasmodium falciparum Dd2 growth; P. falciparum Dd2 growth, SYBR Green, 72 h; Potency, µM (doses to about 28.9 µM), hits mostly inhibitors; hit rate 4.3% among 120,000; active = well fitted inhibition curve with a large enough effect; also: nearly all actives have a fitted effect of over 65% in size
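Readout: SYBR Green fluorescence, 485 nm excitation, 535 nm emission, after ~16 h lysis at 37C. Before that, Dd2-infected red cells (2.5% hematocrit) grew 72 h with compound, 29 uM top final concentration.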
Large screens that a line does not name were inactive.

Cc1ccc(-c2nnc(Nc3cccc(Cl)c3)c3ccccc23)cc1S(=O)(=O)N1CCOCC1	none
Cc1nc(-c2ccccc2)cc([C@H]2CN3CC[C@H]2C[C@@H]3CNC(=O)c2ccco2)n1	none
O=c1c2nc(-c3ccncc3)ccc2ncn1-c1ccccc1	none
CC1(C)[C@H](Cc2cc(COc3ccccc3)on2)C[C@@H]1NC(=O)COc1ccccc1	Pf Dd2 inh 8.9µM
COc1cccc(N2CC(C(=O)NCCOc3ccccc3)NC2=O)c1 (centres undefined)	none
COC[C@H]1C[C@@H](NC(=O)c2cc(C)on2)[C@H](O)[C@@H]1O	none
Cc1ccc(OCc2nc(C3CCNC3)no2)cc1 (centres undefined)	none
CCc1cc(=O)n(CC(=O)Nc2cc(OC)c(OC)c(OC)c2)c(-c2ccccc2)n1	Pf Dd2 inh 11µM
COc1ccc(C)cc1Nc1nc(-c2cccc(Cl)c2)c2c(n1)-c1ccccc1OC2	none
CCOc1ccc(-c2nonc2NC(=O)c2ccco2)cc1	none
CC(C)Nc1ccc2nnc(-c3ccccn3)n2n1	none
Cc1cc2nc3n(c(=O)c2n1CC(=O)NCCC1=CCCCC1)CCC3	none
COc1ccc(OC)c(CN2CCC3(CC2)OCCN(Cc2ccccc2)C3=O)c1	none
C[S+](=O)([O-])N1CC2(Cc3ccccc3N(C(=O)Cc3ccc(F)cc3)C2)C1	none
CCc1cc(=O)n(CC(=O)Nc2ccc(OC)cc2)c(-c2ccccc2)n1	none
COc1ccc2cc1Nc1ccc(cc1)C[C@H](NCc1ccc(O)cc1)C(=O)N(C)[C@H](C(=O)NCCOc1ccccc1)C2	Pf Dd2 inh 2.5µM
Cc1cccc(CNC(=O)c2oc3c(c2C)-c2nn(Cc4ccccc4Cl)cc2CC3)c1	none
CCn1nc(C)c(CN(CCOC)C(=O)C2COc3ccccc3C2)c1C (centres undefined)	none
NCC(=O)N1CCCC2(Cc3ccccc3CN2C(=O)Cc2cccc(Cl)c2)C1 (centres undefined)	Pf Dd2 inh 13µM
CNCCN1C(=O)CC[C@H]2CN(C(=O)c3cnc4nc(C)[nH]n4c3=O)CC[C@H]21	none
C#C[C@H]1CN2CC[C@H]1C[C@@H]2COC(=O)Nc1ccc(Br)cc1	none
O[C@@H]1CN(CC2CCNCC2)CC[C@H]1c1ccc2ccccc2c1	Pf Dd2 inh 11µM
O=C(Nc1cnc(-c2ccccc2)nc1)c1cccc(F)c1	none
CCC(C)NC(=O)CC1=CSC2=NC(C)=C(C(=O)Nc3ccccc3)C(c3cccc(C)c3)N12 (centres undefined)	none
CC(=O)N1CC2(CCCN(Cc3cccc(C(N)=O)c3)C2)Cc2ccccc21 (centres undefined)	none
CC1=C(C(=O)Nc2cccnc2)C(c2ccccc2Cl)n2nc(-c3ccccc3)nc2N1 (centres undefined)	none
COc1cncc(Nc2cnc3ccc(-c4ccc(OC)c(OC)c4)nn23)c1	Pf Dd2 inh 0.89µM
CCOCCCN1C(=O)c2[nH]nc(-c3ccccc3O)c2C1c1ccc(CC)cc1 (centres undefined)	Pf Dd2 inh 11µM
O=C(NCc1ccccc1)N1CC(Oc2ccc(-c3nc(-c4ccccc4)no3)cc2)C1	none
CC(O)c1cc2n(n1)CCN(C(=O)CN1CCCN(C)CC1)C2 (centres undefined)	none
CN(C)C[C@@H]1CN(C)C[C@H]1NC(=O)c1ccccc1OC(F)(F)F	none
O=C(NCCN1Cc2ccccc2OC(c2ccccc2F)C1)c1ccncc1 (centres undefined)	none
COc1ccc(-c2ccc3ncc(Nc4cccnc4OC)n3n2)cc1OC	none
CN1CCN(C(=O)[C@@H]2CCC[C@@H](NC(=O)c3nc4ccccc4s3)CN(C)C(=O)C2)CC1	none
CN(C)C(=O)c1ccc(OC2CCN(C(=O)c3ccccc3C(F)(F)F)CC2)nc1	none
Fc1ccc(-c2cnc([C@@H]3COCCN3Cc3cccnc3)[nH]2)cc1	none
COc1ccc(Nc2cnc3ccc(-c4ccc(OC)c(OC)c4)nn23)cc1	Pf Dd2 inh 1.1µM
Cc1ccc(C(=O)Nc2cccc(C(=O)O)c2)cc1S(=O)(=O)N1CCCC1	none
CC(C)(C)OC(=O)N1CCC(c2c(C(=O)N3CCN(Cc4ccccc4)CC3)cnn2-c2cccc(Cl)c2)CC1	Pf Dd2 inh 3.2µM
COCCNc1nc(-c2c(C)noc2C)cc2cc(CO)oc12	none
COc1ccc(CCN2CC(C(=O)NCCc3ccc(C)cc3)CC2=O)cc1OC (centres undefined)	none
COCCN1CC(C(=O)NCCOc2ccccc2)CCC1=O (centres undefined)	none
O=C(O)c1ccc(CN2CC[C@@H](c3ccc4ccccc4c3)[C@H](O)C2)cc1	none
COCCn1c(C)cc(C(=O)N2CCc3nn(CCOC)c(=O)n3CC2)c1C	none
O=C([C@@H]1C[C@H](c2ccc(F)cc2)N(Cc2ccccc2Cl)C1)N1CCOCC1	none
O=C1Nc2ccccc2O[C@H]2C[C@@H]1N(C(=O)c1ccc(Cl)cc1)C2	none
COc1ccc(-c2nc3cc(C)ccn3c2NC(=O)c2ccc(F)cc2)cc1	none
CS(=O)(=O)N1CCC(OC2CCN(C(=O)Nc3c(F)cccc3F)CC2)CC1	none
CCOc1ccc(C2Cn3nnc(-c4nc(-c5ccc(F)cc5)no4)c3CO2)cc1 (centres undefined)	none
Cc1noc(C)c1-c1cc2cc(CO)oc2c(NCc2cccc(F)c2)n1	none
Cc1ccc(C(=O)Nc2ccc(F)cc2)cc1S(=O)(=O)N1CCOCC1	none
CN(Cc1ccc2c(c1)OCO2)Cc1cc2n(n1)CCNC2	none
CC1(C)[C@H](Cc2cc(CO)on2)C[C@@H]1NC(=O)c1ccco1	none
COc1cccc(N2C(=O)NC(=NC3CCCC3)C23CCN([S+](=O)([O-])c2ccccc2)C3)c1 (centres undefined)	none
COc1ccc(C2CC(=O)N(Cc3ccc(F)cc3)c3ccccc3S2)cc1 (centres undefined)	none
O=C(N[C@@H]1CN(Cc2cc(F)cc(F)c2)C[C@H]1CO)c1ccccc1	Pf Dd2 inh 10µM
CCC(=O)N1CCCCCCNC(=O)CC1c1ccccc1 (centres undefined)	none
CCNC(=O)NCCc1noc(-c2ccncc2)n1	none
COc1ccc(F)cc1S(=O)(=O)N1C[C@@H](F)C[C@H]1C(=O)N1CCc2ccccc2C1	none
Cc1cc(CC(C)NC(=O)Cc2c(C)[nH]c3ccccc23)n[nH]1 (centres undefined)	none
Cc1noc(C)c1S(=O)(=O)N1CCC(N(CCC(C)C)C2CCOCC2)CC1	Pf Dd2 inh 13µM
COc1ncc(-c2cc3c(nc2OC)nc(CCc2ccccc2)n3C)cn1	Pf Dd2 inh 7.9µM
Cc1ccc(C(CC(=O)N2CCC(C)CC2)c2cn(C)c3ccccc23)cc1 (centres undefined)	none
COc1ccccc1OC1(C(=O)O)CCN(C(=O)CC2C=CCC2)CC1 (centres undefined)	none
c1ccc(-c2nc(C3CCNC3)no2)nc1 (centres undefined)	none
Clc1ccc(CNc2nc3ccccc3c3nc(-c4cccnc4)nn23)cc1	none
COc1ccc(C(=O)N2CC3(CCN(C)CC3)c3cc(OC)c(OCc4ccccc4)cc32)cn1	none
COc1ccc(C(=O)N2CCC(N3C(=O)C4(CCCC4)C3c3ccccc3)CC2)cc1 (centres undefined)	none

Compound activity (PubChem)
